Measured potencies and affinities stand elsewhere. Calls of active or inactive are those of the source. How the calls were made is not given here.
Test: host cell cytotoxicity of antiviral hits, dose response, cytotoxicity control for West Nile virus antiviral project, secondary assay (AID 1650)
Conditions: Mammalian host cell viability, cytotoxicity counter-screen; series mostly up to 10 µM

Structure (SMILES)	outcome
O=C(/C=C/c1cccnc1)c1ccc(O)cc1	inactive
COc1cc(CNC(C)(C)CO)ccc1OCC(=O)Nc1ccc(Br)cc1	inactive
Cc1ccc(C)c(N2CCN(CCCNC(=O)CCC(=O)N3CCOc4ccc(Cl)cc43)CC2)c1	inactive
O=C(NCCC1=CCCCC1)c1coc(=O)c(Br)c1	inactive
CCOC(=O)C1(Cc2cccc(OC)c2)CCCN(C(=O)c2ccccc2C)C1 (centres undefined)	inactive
COc1ccc(C2c3c(ncn(CCCO)c3=N)Oc3ccc4ccccc4c32)cc1OC (centres undefined)	inactive
COC(=O)c1ccc(NC(=O)CC2C(=O)N(C)C(=S)N2Cc2ccc(S(N)(=O)=O)cc2)cc1 (centres undefined)	inactive
Cc1cc2nc(Sc3c([N+](=O)[O-])nc(C)n3Cc3ccccc3)[nH]c2cc1C	inactive
CCN(CC)CCNC(=O)c1ccc(NC(=O)C2CCN(c3ncnc4sc(C)c(C)c34)CC2)cc1	inactive
COc1ccccc1NS(=O)(=O)c1cccc(NC(=O)Nc2ccc(Cl)cc2)c1	inactive
CC/C(=C(\c1ccc(O)cc1)c1ccc(OCCN(C)C)cc1)c1ccccc1	inactive
CCOc1ccc(-c2cc(C(=O)NCCCN3CCCC3)c3ccccc3n2)cc1	inactive
CC1CN(C(=O)CCC(=O)NCCCN2CCC(Cc3ccccc3)CC2)c2cc(Cl)ccc2O1 (centres undefined)	inactive
COc1ccc2cc(Br)ccc2c1CC(=O)NC1CC(C)(C)NC(C)(C)C1	inactive
CCN(CC)CCCNC(=O)c1cc(-c2ccccc2)c(N2CCCCC2)s1	inactive
CCOc1ccc2nc(N3CCCC(C(=O)NCCCN4C(C)CCCC4C)C3)sc2c1 (centres undefined)	inactive
O=C(Nc1cccnc1Cl)c1cc(-c2ccc(Cl)cc2)on1	inactive
COCCn1c(SCC(=O)Nc2nnc(C)s2)nnc1-c1ccncc1	inactive
CC1(C)CC(NC(=O)COc2cc3oc(=O)c4c(c3cc2Cl)CCC4)CC(C)(C)N1	inactive
Cn1cnc([N+](=O)[O-])c1Oc1cccc2ccccc12	inactive
O=C(NC1CCCCC1)C(c1ccc(Cl)cc1)N(C(=O)c1ccccn1)c1cccnc1 (centres undefined)	inactive
O=[N+]([O-])c1cc(-c2nnc(Nc3ccc(O)cc3)c3ccccc23)ccc1N1CCOCC1	inactive
Cc1ccc(OCC(=O)c2cc(C)c(C)cc2C)c([N+](=O)[O-])n1	inactive
Cc1cc(C)cc(SCc2noc(C(=O)NCCCN3CCOCC3)c2C(=O)NCCCN2CCOCC2)c1	inactive
